“And” between values parts separate entries of the source, which are not always exact repeats. Identical values can stand only once. Records with an inconclusive call do not appear. Where a call stands in place of a potency, no number is given. A structure can be active in one record and inactive in another. The source made the active and inactive calls. Unless noted, calls follow the shape of the dose curve; as a rule, active = well fitted curve in the direction sought with a large enough effect in the repeat runs; inconclusive = weak or mixed curves; inactive = no such curve, though single readings can be large; an effect the other way counts as inactive or inconclusive.
Experiments:
[1] = qHTS assay to identify small molecule agonists of the vitamin D receptor (VDR) signaling pathway - cell viability counter screen (AID 743224); also: nearly all actives have a fitted effect of over 50% in size; also: potency is read from the fitted curve at half-maximal effect
Procedure, shortened: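 Viability is measured in the same wells as the VDR-bla reporter assay: after 16 h compound treatment and 2 h substrate loading, CellTiter-Glo is added and luminescence read 30 min later.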

[2] = qHTS assay to identify small molecule antagonists of the vitamin D receptor (VDR) signaling pathway - cell viability counter screen (AID 743225); also: nearly all actives have a fitted effect of over 50% in size; also: potency is read from the fitted curve at half-maximal effect
Procedure, shortened: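 Cells (VDR-UAS-bla HEK 293T) are plated, rested 4 h at 37C, dosed with compound and 3 nM final 1-alpha,25-dihydroxy vitamin D3, and incubated 16 h. Viability is taken from CellTiter-Glo luminescence in the reporter wells.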

[3] = qHTS assay to identify small molecule agonists of the NFkB signaling pathway - cell viability counter screen (AID 1159515; calls by dose curve; also: nearly all actives have a fitted effect of over 55% in size; also: potency is read from the fitted curve at half-maximal effect)
Procedure, shortened: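 Multiplexed viability readout: after the 5 hr compound exposure and 1.5 hr FRET substrate step, CellTiter-Glo reagent went into the same NFkB-bla ME-180 wells; ATP luminescence was measured after 30 min at room temperature.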

[4] = qHTS assay to identify small molecule agonists of the endoplasmic reticulum stress response signaling pathway (AID 1159516; active = well fitted activation curve with a large enough effect in the signal ratio in the repeat runs, not every such curve was filed as active; the % refers to the signal ratio)
Procedure, shortened: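 Tox21 10K library screened in quantitative HTS format on ESRE-bla HeLa cells, a beta-lactamase reporter under ER stress response element control; 5 hr treatment, FRET read.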

[5] = qHTS assay to identify small molecule agonists of the endoplasmic reticulum stress response signaling pathway - cell viability counter screen (AID 1159517; calls by dose curve; also: nearly all actives have a fitted effect of over 50% in size; also: potency is read from the fitted curve at half-maximal effect)
Procedure, shortened: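 Cells, HeLa ESRE-bla; density, 1,500/well; dosing, 5 hr at 37 C, 5% CO2; readout, CellTiter-Glo luminescence after 30 min RT.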

[6] = qHTS assay to identify small molecule antagonists of the retinoid-related orphan receptor gamma (ROR-gamma) signaling pathway - cell viability counter screen (AID 1159520); also: nearly all actives have a fitted effect of over 50% in size; also: potency is read from the fitted curve at half-maximal effect
Procedure, shortened: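 Cytotoxicity was read from cellular ATP (CellTiter-Glo luminescence) after 16 hr at 37 C with 1 uM doxycycline induction. The inducer was added 2 hr after compound transfer to Tet-on ROR gamma CHO cells.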

[7] = target: Nuclear receptor ROR-gamma (Homo sapiens) (UniProt P51449); assay: qHTS assay to identify small molecule antagonists of the retinoid-related orphan receptor gamma (ROR-gamma) signaling pathway (AID 1159521; also: nearly all actives have a fitted effect of over 50% in size; also: potency is read from the fitted curve at half-maximal effect)
Procedure, shortened: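 RORγ antagonism is scored from reduced reporter luminescence in Tet-on CHO cells. Induction used 1 uM final doxycycline hyclate for 16 h at 37 C, following a 2 h compound exposure.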

[8] = qHTS assay to identify small molecule agonists of the AP-1 signaling pathway - cell viability counter screen (AID 1159525; calls by dose curve; also: nearly all actives have a fitted effect of over 55% in size; also: potency is read from the fitted curve at half-maximal effect)
Procedure, shortened: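 Luminescent ATP readout (Cell Titer Glo, 30 min RT), normalised to DMSO and tetra n-octyl ammonium bromide controls. Cells were ME-180 AP-1-bla in 0.5% dialyzed FBS Opti-MEM, with a 5 h, 37 °C compound exposure.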

[9] = qHTS assay to identify small molecule antagonists of the retinoid acid receptor (RAR) signaling pathway - cell viability counter screen (AID 1159551); also: nearly all actives have a fitted effect of over 35% in size; also: potency is read from the fitted curve at half-maximal effect
Procedure, shortened: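 Cytotoxicity counter screen in C3RL4 cells: 6 h compound exposure with 1 uM retinol (final), viability from cellular ATP by luminescence.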

[10] = qHTS assay to identify small molecule antagonists of the retinoic acid receptor (RAR) signaling pathway (AID 1159552; also: nearly all actives have a fitted effect of over 50% in size; also: potency is read from the fitted curve at half-maximal effect)
Procedure, shortened: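 Quantitative HTS in C3RL4 RARE-luciferase reporter cells. Compounds were added with 1 uM (final) retinol; luminescence was read after 6 hr.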

[11] = qHTS assay to identify small molecule antagonists of the estrogen related receptor (ERR) signaling pathway from Tox21 library - cell viability counter screen (AID 1224834); also: nearly all actives have a fitted effect of over 30% in size; also: potency is read from the fitted curve at half-maximal effect
Procedure, shortened: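 Cytotoxicity of test substances is gauged in the same ERR cells used for the antagonist screen, after 17.5 h of compound treatment at 37 C, by CellTiter-Fluor fluorescence measured after 30 min.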

[12] = qHTS assay to identify small molecule agonists of the AP-1 signaling pathway (AID 1159526; calls by dose curve)
[13] = qHTS assay to identify small molecule agonists of the RXR signaling pathway - cell viability counter screen (AID 1159529)
Procedure, shortened: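 Cell viability is measured by CellTiter-Glo luminescence, 30 min at room temperature, in wells already read for beta-lactamase. Engineered HEK 293T cells (RXR-alpha-UAS-bla) are dosed 16 hr at 37 C. Tetraoctyl ammonium bromide serves as positive control.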

[14] = target: Retinoic acid receptor RXR-alpha (Homo sapiens) (UniProt P19793); assay: qHTS assay to identify small molecule agonists of the RXR signaling pathway (AID 1159527; calls by dose curve; also: nearly all actives have a fitted effect of over 35% in size)
Procedure, shortened: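 qHTS of the Tox21 10K library in GeneBLAzer RXR-alpha HEK 293T cells carrying a beta-lactamase reporter […]; 16 hr treatment, 9-cis retinoic acid as agonist control, FRET read-out.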

[15] = qHTS assay to identify small molecule agonists of the retinoic acid receptor (RAR) signaling pathway (AID 1159553)
Procedure, shortened: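 Agonist activity was scored in C3RL4 cells bearing a retinoic acid response element luciferase construct. Cells were treated with compounds for 6 hr at 37 C, and luciferase signal was measured as luminescence.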

[16] = qHTS assay to identify small molecule antagonists of the estrogen related receptor (ERR) signaling pathway (AID 1224819)
Procedure, shortened: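 Compounds dissolved in DMSO were pin-transferred onto ERR cells that had been plated 6 h earlier, and cells were then incubated 18 h at 37 C; signal was luciferase luminescence via One-Glo.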

[17] = system: estrogen-related receptor alpha (ERRalpha) with PGC-1alpha coactivator, human; assay: qHTS assay to identify small molecule antagonists of the estrogen related receptor signaling pathway with the pleiotropic PPARgamma coactivator (PGC) (AID 1224821; calls by dose curve)
Procedure, shortened: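 Quantitative HTS for antagonism: PGC/ERR cells received compounds after 6 h attachment and were incubated 18 h at 37 C, with luminescence (One-Glo) as the endpoint.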

[18] = qHTS assay to identify small molecule antagonists of the estrogen related receptor signaling pathway with the pleiotropic PPARgamma coactivator (PGC) cell viability counter screen (AID 1224822;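 also: series mostly up to about 46 µM; viability read after 17.5 h compound exposure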)
Procedure, shortened: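 Seed PGC/ERR cells (2,000/well); incubate 6 h at 37 C/5% CO2; pin-transfer compounds in DMSO; incubate 17.5 h at 37 C; add CellTiter-Fluor; after 30 min read fluorescence.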

[19] = qHTS assay to identify small molecule agonists of the estrogen related receptor signaling pathway with the pleiotropic PPARgamma coactivator (PGC) (AID 1224823)
Procedure, shortened: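 Cell-based luciferase assay in the NTP-supplied PGC/ERR line, 2,000 cells/well; 18 h compound exposure at 37 C, luminescence after One-Glo.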

[20] = qHTS assay to identify small molecule agonists of the estrogen related receptor (ERR) signaling pathway (AID 1224820)
Procedure, shortened: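 Quantitative HTS of the LOPAC library used NTP ERR reporter cells treated 18 h at 37 C. Signal is luminescence after One-Glo addition and a 30 min room-temperature incubation.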

Retinoic acid receptor RXR-alpha (Homo sapiens), sequence (P19793 whole entry, looked up): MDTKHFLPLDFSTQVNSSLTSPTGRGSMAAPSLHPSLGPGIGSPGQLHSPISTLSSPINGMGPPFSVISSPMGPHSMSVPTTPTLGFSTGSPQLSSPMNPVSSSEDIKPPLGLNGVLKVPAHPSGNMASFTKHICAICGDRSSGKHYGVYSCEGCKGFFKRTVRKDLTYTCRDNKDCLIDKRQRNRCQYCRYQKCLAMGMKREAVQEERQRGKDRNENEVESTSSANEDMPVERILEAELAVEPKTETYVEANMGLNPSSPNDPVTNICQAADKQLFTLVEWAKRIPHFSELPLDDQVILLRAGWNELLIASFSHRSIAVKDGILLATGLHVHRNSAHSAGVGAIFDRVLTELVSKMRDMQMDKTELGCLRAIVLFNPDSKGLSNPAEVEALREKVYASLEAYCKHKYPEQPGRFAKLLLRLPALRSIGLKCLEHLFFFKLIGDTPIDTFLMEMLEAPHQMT

SMILES	Potency [1]	Potency [2]	Potency [3]	outcome [4]	Potency [5]	Potency [6]	Potency [7]	Potency [8]	Potency [9]	Potency [10]	Potency [11]	Potency [12]	Potency [13]	Potency [14]	Potency [15]	Potency [16]	Potency [17]	Potency [18]	outcome [19]	outcome [20]
CC1=CC(=O)c2ccccc2C1=O	17.4 µM (active) and 11.9 µM (active)	17.4 µM (active) and 21.3 µM (active)	24.5 µM (active)	inactive	43.6 µM (active)	15.4 µM (active) and 29.8 µM (active)	12.2 µM (active)	17.4 µM (active)	27.3 µM (active)	30.6 µM (active)	61.1 µM (active) and inactive									
CC(C)(C)c1cc(C(C)(C)C)c(O)c(C(C)(C)C)c1	38.9 µM (active)	inactive	inactive	inactive	inactive	inactive	inactive	inactive and 49 µM (active)	inactive			inactive	inactive							
O=C(O)c1cc(Cl)cc(Cl)c1	inactive	inactive	inactive	inactive	inactive	inactive	inactive		inactive	inactive	inactive	inactive	inactive	inactive	inactive					
C1COC(NC(C2CC2)C2CC2)=N1	inactive		inactive	inactive	inactive	inactive	inactive		inactive	inactive	inactive	inactive	inactive	inactive		inactive	inactive	inactive	inactive	
CCC[C@H](N[C@@H](C)C(=O)N1[C@H](C(=O)O)C[C@@H]2CCCC[C@@H]21)C(=O)OCC	inactive		inactive	inactive	inactive	inactive	inactive		inactive	inactive	inactive	inactive		inactive	inactive					
CCN(CC)C(=O)Nc1ccc(OCC(O)CNC(C)(C)C)c(C(C)=O)c1 (stereo not drawn)	inactive		inactive	inactive	inactive	inactive	inactive		inactive	inactive	inactive	inactive	inactive	inactive						
CC1COc2c(N3CCN(C)CC3)c(F)cc3c(=O)c(C(=O)O)cn1c23 (stereo not drawn)	inactive		inactive	inactive	inactive	inactive	inactive		inactive	inactive	inactive	inactive	inactive	inactive	inactive			inactive		
O=S(=O)(O)c1ccc2nc(-c3ccccc3)[nH]c2c1	13.1 µM (active)		13.1 µM (active)	inactive	46.6 µM (active)					inactive	inactive	inactive	inactive	inactive	inactive					
CCc1cc(C(C)(C)C)c(O)c(C(C)(C)C)c1	inactive	inactive	inactive	inactive	inactive		inactive	inactive	inactive	inactive	inactive	inactive								
O=C(O)CCc1ccccc1	inactive		inactive	inactive	inactive		inactive	inactive	inactive	inactive	inactive	inactive		inactive	inactive					
CC(COc1ccccc1)N(CCCl)Cc1ccccc1 (stereo not drawn)	inactive	inactive	inactive		inactive	49.1 µM (active) and 54.5 µM (active) and 29.8 µM (active)	49.1 µM (active) and inactive	inactive	inactive		inactive		inactive	inactive						
CCn1cc(C(=O)O)c(=O)c2cc(F)c(N3CCNC(C)C3)c(F)c21 (stereo not drawn)	inactive	inactive	inactive	inactive	inactive		inactive	inactive	inactive	inactive	inactive	inactive		inactive	inactive	inactive	inactive	inactive	inactive	inactive
O=C1NCC2(CCN(CCc3ccccc3)CC2)O1	inactive	inactive	inactive	inactive	inactive		inactive		inactive	inactive		inactive	inactive	inactive	inactive			inactive		
CCOc1ccccc1C(N)=O	inactive	inactive	inactive	inactive	inactive		inactive	inactive	inactive		inactive	inactive	inactive	inactive						
Cc1scc2c1N(C(=O)CN1CCN(C)CC1)c1ccccc1NC2=O	inactive		inactive	inactive	inactive		inactive	inactive	inactive	inactive	inactive	inactive	inactive	inactive	inactive			inactive		
C[N+]1([O-])CCOCC1	inactive	inactive	inactive	inactive	inactive		inactive	inactive	inactive	inactive	inactive	inactive		inactive	inactive					
C=C(C)C1CC=C(C)C(OC(C)=O)C1 (stereo not drawn)	inactive	inactive	inactive	inactive	inactive		inactive	inactive	inactive	inactive	inactive	inactive	inactive	inactive	inactive					

Reference: PubChem BioAssay (Tox21)
